Screening results as filed in PubChem BioAssay.
In the library only some 8.3% were active in any assay of this set; here they are far more common.
SW480 rereplic – A quantitative high throughput screen for small molecules that induce DNA re-replication in SW480 colon adenocarcinoma cells | SW480 DNA re-replication, Hoechst DNA content imaging, 48 h | Potency, µM (series often up to 46.1 µM), actives largely listed as activators | 340,000 tested, 1.8% active | AID 624297, 2012; note: nearly all actives have a fitted effect of over 55% in size
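Per well, 250 cells were exposed to pinned compound for 48 hr. Nuclear DNA was visualised with Hoechst (40 min, 37 C) and total object intensity recorded by fluorescence scanning.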
MCF10A rerep – A quantitative high throughput screen for small molecules that induce DNA re-replication in MCF 10a normal breast cells. MCF 10A DNA re-replication, Hoechst nuclear intensity, 48 h. Potency, µM (top dose mostly 46.1 µM), usual class: activators. 350,000 tested, 2.9% active; note: nearly all actives have a fitted effect of over 50% in size
Giardia killer – Small Molecules that selectively kill Giardia lamblia: qHTS | 340,000 tested, 0.15% active | activity change, % at 7.66 µM, hits read low | Giardia lamblia trophozoite viability; in the data active = activity change below about -80%; inconclusive = between about -30% and that limit;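 note: parasites exposed to compound for two days anaerobically before the ATP read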
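ATP-content bioluminescence gauges trophozoite survival. Cells (100/well) receive compound and incubate anaerobically for 48 hrs at 37 deg C; detection reagent follows for 15-30 min at room temperature.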
RORg inh – qHTS for inhibitors of ROR gamma transcriptional activity. Nuclear receptor ROR-gamma (Mus musculus), P51450. Drosophila S2 Gal4-RORgamma UAS-luciferase reporter, 20 h. Potency, µM (doses to about 53.6 µM), actives largely listed as inhibitors. 310,000 tested, 5.4% active; note: nearly all actives have a fitted effect of over 60% in size
Target sequence (P51450 whole entry, looked up, the tested form may be a part): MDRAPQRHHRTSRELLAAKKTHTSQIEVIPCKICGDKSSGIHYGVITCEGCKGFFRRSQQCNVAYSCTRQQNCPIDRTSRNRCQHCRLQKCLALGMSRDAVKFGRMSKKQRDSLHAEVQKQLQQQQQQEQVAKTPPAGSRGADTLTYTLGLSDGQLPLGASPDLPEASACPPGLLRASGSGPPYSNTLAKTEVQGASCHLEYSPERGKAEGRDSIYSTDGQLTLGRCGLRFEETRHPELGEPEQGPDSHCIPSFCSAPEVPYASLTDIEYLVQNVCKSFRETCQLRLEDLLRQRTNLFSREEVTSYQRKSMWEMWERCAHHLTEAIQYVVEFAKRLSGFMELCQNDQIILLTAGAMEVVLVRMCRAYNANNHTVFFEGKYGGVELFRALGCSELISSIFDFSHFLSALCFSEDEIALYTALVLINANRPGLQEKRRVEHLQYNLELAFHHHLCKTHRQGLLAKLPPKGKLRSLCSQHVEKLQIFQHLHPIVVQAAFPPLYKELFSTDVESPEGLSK
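A Gal4/UAS one-hybrid system in insect cells: metallothionein-promoter Gal4–ROR gamma fusion plus Photinus luciferase reporter. Copper sulfate 700 uM final, 20 hr ambient incubation, luminescent detection after 10 min with reagent.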
VP16 counter – VP16 counterscreen qHTS for inhibitors of ROR gamma transcriptional activity; Drosophila S2 Gal4-VP16 UAS-luciferase, luminescence, 20 h; Potency, µM (highest dose often 53.6 µM), most hits filed as inhibitors; 310,000 tested, 3.5% active; AID 2546, 2010;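 note: Gal4-VP16 expression switched on by copper sulfate through the metallothionein promoter; nearly all actives have a fitted effect of over 50% in size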
Chronic BCR inh – qHTS Assay to Find Inhibitors of Chronic Active B-Cell Receptor Signaling; ABC-DLBCL IkBa-CBG/CBR reporter, luminescence ratio, 4 h; Potency, µM (doses to about 46.1 µM), actives largely listed as inhibitors; 340,000 tested, 0.05% active; active = well fitted inhibition curve with a large enough effect in the signal ratio, with a control signal flat, not every such curve was filed as active; inconclusive = small, poorly fitted or top-dose-only effect, or effect the other way, or a change in a side signal; the % refers to the signal ratio
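Concentration-response series (up to 46 uM) were applied to TMD8 dual-reporter cells for 4 h at 37C with doxycycline. Green/red ratio, after filter-overlap correction, defined %Activity; red signal alone was normalised to basal cells and zero luminescence.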
A number is an active result; 0 = inactive; ? = inconclusive; - = not tested or not shown; [ ] = another dose, or the depositor's remark. Unless noted, calls come from the whole dose curve; as a rule, active = well fitted curve in the direction sought with a large enough effect; inconclusive = small, poorly fitted or top-dose-only effect, or another doubt; inactive = no such curve, though single readings can be large; an effect the other way counts as inactive or inconclusive.

SMILES	SW480 rereplic	MCF10A rerep	Giardia killer	RORg inh	VP16 counter	Chronic BCR inh
Cc1ccc(C(C)C)c(OCC(=O)NNC(=O)Nc2ccccc2)c1	0	0	0	-	-	-
CNC(=S)N/N=C/c1c(Cl)cccc1Cl	0	0	0	3.2µM	6.3µM	?
Cc1cccc(N2CCN(C(=O)CCC(=O)N3CC(C)Oc4ccc(C)cc43)CC2C)c1 (centres undefined)	0	0	0	0	0	0
CC(C)(C)NCC(=Cc1ccccc1)C(=O)c1ccccc1	5.2µM	1.8µM	0	-	-	-
COc1ccc(C(=O)Nc2cccc(C(=O)N/N=C/c3ccc(OC)cc3OC)c2)cc1	0	0	0	10µM	14µM	?
COCCNC(=S)N(CCO)Cc1cc2cc3c(cc2[nH]c1=O)OCCO3	0	0	0	0	0	0
CCCCCC(=O)NC(=S)Nc1ccccc1C(=O)OC	0	0	0	14µM	?	-
N#CCC(=O)N/N=C\c1ccccc1OC/C=C/c1ccccc1	16µM	0	0	0	0	?
Clc1cc(Sc2ccc(Br)cc2)nnc1-c1ccccc1	0	?	0	0	0	0
CC(C)c1ccc(C2/C(=C(/O)c3ccc(F)cc3)C(=O)C(=O)N2CCCN2CCOCC2)cc1 (centres undefined)	0	0	0	0	0	0
Cc1cccc(C2=NN(c3ccccc3)[C@@H](C(=O)N3CCOC3=O)[C@@H]2C)c1	0	0	0	0	0	0
CC(NC(=O)c1ccc([N+](=O)[O-])o1)C12CC3CC(CC(C3)C1)C2 (centres undefined)	?	?	-86.5	2.51µM	0	?
N#CCCN(Cc1ccccc1)C(=S)Nc1ccccc1	0	0	0	0	0	0
COc1ccccc1NC(=S)NCCc1ccc(Cl)cc1	?	?	0	1.8µM	7.1µM	0
CC(C)(C)NC(=O)C1CC(=O)N(CCc2ccc(F)cc2)C1 (centres undefined)	0	0	0	0	0	0
O=C(CN(Cc1ccccc1)C(=O)CNS(=O)(=O)c1ccc(Cl)cc1)NCC1CCCO1 (centres undefined)	0	0	0	0	0	0
COC(=O)C1CCN(C(=O)c2ccc(Cl)c(S(=O)(=O)NCc3cccnc3)c2)CC1	0	0	0	0	0	0
CN(C)c1ccc(-c2cc3ccccc3c(=O)o2)cc1	13µM	15µM	0	-	-	?
Cc1nc(Sc2nnnn2C)c2c3c(sc2n1)CCC3	5.8µM	1.5µM	0	0	0	?
Cc1nn2c(SCC(=O)c3cccs3)cc(C(C)(C)C)nc2c1-c1ccccc1	?	0	0	10µM	7.1µM	0
C=CCNC(=O)/C(C#N)=C/c1c(C)nn(-c2ccccc2)c1Cl	0	?	0	?	13µM	?
CCn1c(C)nc2cc(C#N)ccc21	0	0	0	?	0	0
Cc1cnc(CNc2cc(-c3ccc(C(=O)N(C)C)cc3)ncn2)cn1	-	-	-	0	0	-
COC(=O)N/N=C(\C)c1cccc(C(F)(F)F)c1	0	0	0	0	0	0
COc1ccc(OC)c(NC(=S)NCCC(c2ccccc2)c2ccccc2)c1	0[9.22 µM]	0	0	-	-	-
SMILES	SW480 rereplic	MCF10A rerep	Giardia killer	RORg inh	VP16 counter	Chronic BCR inh
Cc1ccc(/C=C\c2nccc3c2[nH]c2ccccc23)cc1	20.6µM	9.2µM	?	0.631µM	3.16µM	?
CC1CCCCC1NC(=O)CCCCCn1c(=S)[nH]c2ccsc2c1=O (centres undefined)	0	0	0	11.2µM	?	0
CCCCNC(=O)c1cc2c(=O)n3cccc(C)c3nc2n(CCN2CCOCC2)c1=N	?	?	0	0	0	0
CC(NC(=O)C12CC3CC(CC(C3)C1)C2)C(=O)NN=Cc1ccc([N+](=O)[O-])o1 (centres undefined)	?	?	-93.0	-	-	0
NS(=O)(=O)c1ccc(NC(=O)Nc2ccc(C(F)(F)F)cc2)cc1	0	?	0	0	0	0
CCOc1ccc(-c2cc(C(=O)N3CCN(C)CC3)c3ccccc3n2)cc1	0	0	?	0	?	0
CCOC(=O)c1c(NC(=O)COC(=O)CCNS(=O)(=O)c2ccccc2)sc(C(=O)N(C)C)c1C	0	0	0	-	-	?
CCN1CCN(C(=O)CCCCCn2c(=O)[nH]c3cc(C(=O)OC)ccc3c2=O)CC1	0	0	0	0	0	?
CCOC(=O)c1c(-c2ccc(OC)cc2)oc2cc(Br)c(O)cc12	0	15µM	0	0	?	?
CCc1c2c(nc3cccc(SC)c13)COC2	-	-	-	0	0	-
Cc1cc([N+](=O)[O-])cc(/C=N/n2c(C)nc3ccccc3c2=O)c1O	?	16µM	0	13µM	0	?
CC[C@]12CCCN3CCc4c(n(c5ccccc45)C(=O)C1)[C@@H]32	13µM	?	0	-	-	0
CCOc1ccc(NC(=O)CSc2nc3nc(C)cc(C)n3n2)cc1	0	0	0	?	11µM	0
N#C/C(=C\c1c[nH]c2ccccc12)c1nnc2n1CCCCC2	0	0	0	?	0	0
Cc1cc2c(c(=O)o1)C1O[C@](CCCCN3C(=O)c4ccccc4C3=O)(Cc3cc(C#N)ccc31)O2	-	-	-	0[10 µM]	0[10 µM]	?
CCOc1cc(/C=C2/C(=O)ON=C2C)ccc1OCc1ccc(F)cc1	18µM	?	0	0	0	0
CCCc1ccc(C(C)NC(=S)NC2CCCCC2)cc1 (centres undefined)	?	0	0	2.5µM	3.5µM	0
CCC(CC)c1nnc(NC(=O)c2c(C)nn(Cc3ccccc3Cl)c2C)s1	0	0	0	11µM	?	0
C#CCNC(=O)C1=C[C@H](C(C)(C)C)C[C@H](OCc2ccc(CO)cc2)O1	0	18µM	0	0	0	0
COc1ccc(CCn2c(=N)c(C(=O)NCC3CCCO3)cc3c(=O)n4ccccc4nc32)cc1OC (centres undefined)	?	0	0	0	0	?
Fc1ccc(-c2nc3n(n2)Cc2ccccc2-3)cc1	0	0	0	0	?	?
Cc1ccc(-n2cc(C(=O)c3ccccc3O)cn2)cc1	0	0	0	11.2µM	?	?
Cn1ncc([N+](=O)[O-])c1C(=O)Nc1ccc(C2CCCCC2)cc1	12µM	0	0	0	0	0
OCCNc1ncnc2c1c(-c1ccccc1)c(-c1ccccc1)n2Cc1ccco1	0[9.22 µM]	?	0	0	0	?
O=C(CSc1nnnn1C1CCCC1)N1CCN(C(=O)c2ccco2)CC1	0	0	0	0	0	?
COc1ccc(OC)c(S(=O)(=O)NNC(=S)Nc2ccc3c(c2)OCO3)c1	?	0	0	10µM	?	?
COc1cc(C(=O)N/N=C/c2cn(Cc3ccccc3)c3ccccc23)ccc1O	0	0	0	12.6µM	?	?
Cc1cccc(NS(=O)(=O)c2ccc(C(=O)NCC(c3ccccc3)N(C)C)cc2)c1C (centres undefined)	?	?	0	?	0	0
Cc1ccc(S(=O)(=O)N2CCCCC2)cc1NC(=O)CSc1nnc(C2CC2)n1N	0	0	0	-	-	0
